# Experimental data reported in paper PMC7862700, “An all-to-all approach to the identification of sequence-specific readers for epigenetic DNA modifications on cytosine”.
# Tests used:
# Assay in all cases: DAPPL (digital affinity profiling via proximity ligation, sequencing); 10 mM Tris-HCl pH 7.5, 50 mM NaCl, 1 mM DTT, 4% glycerol, room temperature, 30 min; GST-TFs on glutathione beads, 16-mer random dsDNA library, 0.1% formaldehyde crosslink after washing; high values mean tight binding
# Conditions in all cases: protein: recombinant; tags: N-terminal GST; dsDNA, one strand shown
# FLI1 = target: T1, FLI1 (Homo sapiens, UniProt Q01543 1-452)
# T1 sequence: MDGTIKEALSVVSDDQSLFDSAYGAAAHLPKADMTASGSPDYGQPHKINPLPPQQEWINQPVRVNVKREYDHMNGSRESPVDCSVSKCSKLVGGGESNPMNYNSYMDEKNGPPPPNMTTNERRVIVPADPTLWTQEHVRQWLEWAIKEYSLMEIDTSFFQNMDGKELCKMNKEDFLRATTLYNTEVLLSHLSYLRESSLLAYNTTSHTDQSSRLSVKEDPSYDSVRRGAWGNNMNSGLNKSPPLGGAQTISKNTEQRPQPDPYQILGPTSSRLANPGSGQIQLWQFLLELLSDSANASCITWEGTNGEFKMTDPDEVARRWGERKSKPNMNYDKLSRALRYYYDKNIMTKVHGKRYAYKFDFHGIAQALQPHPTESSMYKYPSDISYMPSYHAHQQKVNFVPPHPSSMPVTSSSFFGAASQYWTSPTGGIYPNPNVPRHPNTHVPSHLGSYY
# How it was run: (§1)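 Binding signal is given per hexamer as its read frequency for a factor divided by its frequency in the tag-only sample. GST-fused human transcription factors were expressed in yeast, captured on glutathione beads, barcoded with DNA and pooled with that sample, then incubated with 200 nmole of a 16-mer random double-stranded DNA library in Tris/NaCl/DTT/glycerol buffer for 30 min at room temperature. The pools were then washed, crosslinked, proximity-ligated, amplified by PCR and sequenced on an Illumina NextSeq500.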
# ELK1 = target: T2, ELK1 (Homo sapiens, UniProt P19419 1-428)
# T2 sequence: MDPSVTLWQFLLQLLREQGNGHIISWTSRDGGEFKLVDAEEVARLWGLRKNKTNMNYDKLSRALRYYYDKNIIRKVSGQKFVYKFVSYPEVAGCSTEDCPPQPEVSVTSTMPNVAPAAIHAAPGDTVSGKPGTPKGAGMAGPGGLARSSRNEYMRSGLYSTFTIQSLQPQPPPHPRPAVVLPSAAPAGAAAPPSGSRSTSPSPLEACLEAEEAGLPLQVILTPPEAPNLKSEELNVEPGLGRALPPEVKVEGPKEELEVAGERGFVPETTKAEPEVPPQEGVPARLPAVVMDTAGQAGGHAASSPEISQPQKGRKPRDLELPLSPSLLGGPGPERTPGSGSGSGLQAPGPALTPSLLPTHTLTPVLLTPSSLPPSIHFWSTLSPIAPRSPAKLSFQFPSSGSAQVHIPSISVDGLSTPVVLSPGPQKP
# How it was run: as §1
# GABPA = target: T3, GABPA (Homo sapiens, UniProt Q06546 1-454)
# T3 sequence: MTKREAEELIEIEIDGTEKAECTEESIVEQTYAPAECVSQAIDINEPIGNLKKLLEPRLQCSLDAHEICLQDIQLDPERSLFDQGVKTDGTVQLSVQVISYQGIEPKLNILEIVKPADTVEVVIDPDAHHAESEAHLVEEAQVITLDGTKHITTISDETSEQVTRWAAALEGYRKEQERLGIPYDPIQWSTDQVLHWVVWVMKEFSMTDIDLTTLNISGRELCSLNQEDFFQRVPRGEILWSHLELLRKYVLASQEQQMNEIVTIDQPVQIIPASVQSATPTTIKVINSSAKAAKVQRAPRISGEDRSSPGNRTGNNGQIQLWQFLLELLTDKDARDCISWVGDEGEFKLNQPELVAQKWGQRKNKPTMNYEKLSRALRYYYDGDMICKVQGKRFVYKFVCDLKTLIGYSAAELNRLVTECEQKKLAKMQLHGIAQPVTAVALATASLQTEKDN
# How it was run: as §1
# ERG = target: T4, ERG (Homo sapiens, UniProt P11308 1-479)
# T4 sequence: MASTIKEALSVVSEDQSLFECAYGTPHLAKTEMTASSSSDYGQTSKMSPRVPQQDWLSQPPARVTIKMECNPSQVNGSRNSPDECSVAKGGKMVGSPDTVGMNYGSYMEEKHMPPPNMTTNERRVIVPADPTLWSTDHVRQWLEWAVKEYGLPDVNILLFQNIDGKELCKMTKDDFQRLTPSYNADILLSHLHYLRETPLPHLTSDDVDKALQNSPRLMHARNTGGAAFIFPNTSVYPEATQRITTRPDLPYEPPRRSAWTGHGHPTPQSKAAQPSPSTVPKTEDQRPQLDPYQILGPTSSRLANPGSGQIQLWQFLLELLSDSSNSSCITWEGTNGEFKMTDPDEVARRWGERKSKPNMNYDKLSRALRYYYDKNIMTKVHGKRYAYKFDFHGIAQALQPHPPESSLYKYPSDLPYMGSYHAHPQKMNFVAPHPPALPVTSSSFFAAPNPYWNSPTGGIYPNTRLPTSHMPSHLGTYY
# How it was run: as §1
# ELF1 = ELF1 (Homo sapiens, UniProt P32519 1-619)
# ELF1, sequence (P32519 whole entry): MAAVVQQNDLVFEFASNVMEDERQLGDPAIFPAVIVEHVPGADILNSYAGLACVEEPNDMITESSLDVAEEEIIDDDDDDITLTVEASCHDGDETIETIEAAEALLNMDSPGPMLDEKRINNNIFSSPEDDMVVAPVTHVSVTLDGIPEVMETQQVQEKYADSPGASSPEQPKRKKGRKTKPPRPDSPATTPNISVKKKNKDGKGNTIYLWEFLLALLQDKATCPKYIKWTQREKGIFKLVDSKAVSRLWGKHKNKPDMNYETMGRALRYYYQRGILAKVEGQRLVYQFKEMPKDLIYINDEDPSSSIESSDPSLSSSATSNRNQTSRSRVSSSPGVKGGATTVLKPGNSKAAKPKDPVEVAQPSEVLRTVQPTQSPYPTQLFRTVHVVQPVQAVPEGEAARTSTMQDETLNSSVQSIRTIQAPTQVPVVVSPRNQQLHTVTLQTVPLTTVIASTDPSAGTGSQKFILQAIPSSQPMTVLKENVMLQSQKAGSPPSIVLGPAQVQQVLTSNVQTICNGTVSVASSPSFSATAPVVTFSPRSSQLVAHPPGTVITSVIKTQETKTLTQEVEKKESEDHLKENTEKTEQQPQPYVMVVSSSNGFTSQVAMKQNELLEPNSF
# How it was run: as §1
# EHF = target: T5, EHF (Homo sapiens, UniProt Q9NZC4 1-300)
# T5 sequence: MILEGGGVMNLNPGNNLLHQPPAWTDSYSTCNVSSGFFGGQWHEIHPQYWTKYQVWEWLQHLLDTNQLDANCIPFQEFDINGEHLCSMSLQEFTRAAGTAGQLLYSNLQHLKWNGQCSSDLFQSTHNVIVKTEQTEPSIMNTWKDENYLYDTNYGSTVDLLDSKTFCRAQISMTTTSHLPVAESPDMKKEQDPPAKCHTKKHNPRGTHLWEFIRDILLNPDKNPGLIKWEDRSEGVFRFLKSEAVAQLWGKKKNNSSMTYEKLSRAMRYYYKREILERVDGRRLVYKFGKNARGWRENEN
# How it was run: as §1
# SPI1 = SPI1 (Homo sapiens, UniProt P17947 1-270)
# How it was run: as §1
# SPIB = SPIB (Homo sapiens, UniProt Q01892 1-262)
# SPIB, sequence (Q01892 whole entry): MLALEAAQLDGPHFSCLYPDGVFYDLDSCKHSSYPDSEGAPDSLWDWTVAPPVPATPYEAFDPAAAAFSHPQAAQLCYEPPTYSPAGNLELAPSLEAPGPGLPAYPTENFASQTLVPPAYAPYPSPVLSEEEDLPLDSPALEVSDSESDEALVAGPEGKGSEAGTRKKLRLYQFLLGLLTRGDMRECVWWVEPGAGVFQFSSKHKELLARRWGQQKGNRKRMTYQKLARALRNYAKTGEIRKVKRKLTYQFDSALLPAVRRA
# How it was run: as §1
# ELK3 = target: T6, ELK3 (Homo sapiens, UniProt P41970 1-407)
# T6 sequence: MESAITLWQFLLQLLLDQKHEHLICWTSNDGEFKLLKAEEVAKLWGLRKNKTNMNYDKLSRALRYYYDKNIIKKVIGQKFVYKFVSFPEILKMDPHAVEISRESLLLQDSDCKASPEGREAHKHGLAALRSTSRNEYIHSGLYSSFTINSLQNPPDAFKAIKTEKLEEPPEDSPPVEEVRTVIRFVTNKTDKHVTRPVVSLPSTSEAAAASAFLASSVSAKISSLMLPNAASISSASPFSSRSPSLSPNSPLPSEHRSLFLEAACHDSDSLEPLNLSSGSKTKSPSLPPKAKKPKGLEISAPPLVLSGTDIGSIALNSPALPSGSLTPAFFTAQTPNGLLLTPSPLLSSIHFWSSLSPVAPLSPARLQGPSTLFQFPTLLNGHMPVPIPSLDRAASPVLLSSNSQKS
# How it was run: as §1
Sequence,binding signal (FLI1),binding signal (ELK1),binding signal (GABPA),binding signal (ERG),binding signal (ELF1),binding signal (EHF),binding signal (SPI1),binding signal (SPIB),binding signal (ELK3)
CACTCC,"1.27 fold enrichment (6-mer frequency, TF over GST control)","1.41 fold enrichment (6-mer frequency, TF over GST control)","1.32 fold enrichment (6-mer frequency, TF over GST control)","1.29 fold enrichment (6-mer frequency, TF over GST control)","1.34 fold enrichment (6-mer frequency, TF over GST control)","1.17 fold enrichment (6-mer frequency, TF over GST control)","1.23 fold enrichment (6-mer frequency, TF over GST control)","1.33 fold enrichment (6-mer frequency, TF over GST control)","1.27 fold enrichment (6-mer frequency, TF over GST control)"
TCCCGT,"1.24 fold enrichment (6-mer frequency, TF over GST control)","1.23 fold enrichment (6-mer frequency, TF over GST control)","1.26 fold enrichment (6-mer frequency, TF over GST control)","1.37 fold enrichment (6-mer frequency, TF over GST control)","1.26 fold enrichment (6-mer frequency, TF over GST control)","1.35 fold enrichment (6-mer frequency, TF over GST control)","1.43 fold enrichment (6-mer frequency, TF over GST control)","1.3 fold enrichment (6-mer frequency, TF over GST control)","1.3 fold enrichment (6-mer frequency, TF over GST control)"
ATTCCC,"1.37 fold enrichment (6-mer frequency, TF over GST control)","1.32 fold enrichment (6-mer frequency, TF over GST control)","1.38 fold enrichment (6-mer frequency, TF over GST control)","1.3 fold enrichment (6-mer frequency, TF over GST control)","1.4 fold enrichment (6-mer frequency, TF over GST control)","1.35 fold enrichment (6-mer frequency, TF over GST control)","1.34 fold enrichment (6-mer frequency, TF over GST control)","1.48 fold enrichment (6-mer frequency, TF over GST control)","1.44 fold enrichment (6-mer frequency, TF over GST control)"
TGCTCA,"1.32 fold enrichment (6-mer frequency, TF over GST control)","1.28 fold enrichment (6-mer frequency, TF over GST control)","1.34 fold enrichment (6-mer frequency, TF over GST control)","1.41 fold enrichment (6-mer frequency, TF over GST control)","1.41 fold enrichment (6-mer frequency, TF over GST control)","1.36 fold enrichment (6-mer frequency, TF over GST control)","1.27 fold enrichment (6-mer frequency, TF over GST control)","1.35 fold enrichment (6-mer frequency, TF over GST control)","1.19 fold enrichment (6-mer frequency, TF over GST control)"
ATTCAA,"1.26 fold enrichment (6-mer frequency, TF over GST control)","1.34 fold enrichment (6-mer frequency, TF over GST control)","1.4 fold enrichment (6-mer frequency, TF over GST control)","1.36 fold enrichment (6-mer frequency, TF over GST control)","1.39 fold enrichment (6-mer frequency, TF over GST control)","1.41 fold enrichment (6-mer frequency, TF over GST control)","1.31 fold enrichment (6-mer frequency, TF over GST control)","1.34 fold enrichment (6-mer frequency, TF over GST control)","1.39 fold enrichment (6-mer frequency, TF over GST control)"
ATATTC,"1.24 fold enrichment (6-mer frequency, TF over GST control)","1.2 fold enrichment (6-mer frequency, TF over GST control)","1.24 fold enrichment (6-mer frequency, TF over GST control)","1.18 fold enrichment (6-mer frequency, TF over GST control)","1.28 fold enrichment (6-mer frequency, TF over GST control)","1.19 fold enrichment (6-mer frequency, TF over GST control)","1.19 fold enrichment (6-mer frequency, TF over GST control)","1.22 fold enrichment (6-mer frequency, TF over GST control)","1.14 fold enrichment (6-mer frequency, TF over GST control)"
GTTACA,"1.15 fold enrichment (6-mer frequency, TF over GST control)","1.1 fold enrichment (6-mer frequency, TF over GST control)","1.09 fold enrichment (6-mer frequency, TF over GST control)","1.13 fold enrichment (6-mer frequency, TF over GST control)","1.14 fold enrichment (6-mer frequency, TF over GST control)","1.2 fold enrichment (6-mer frequency, TF over GST control)","1.11 fold enrichment (6-mer frequency, TF over GST control)","1.09 fold enrichment (6-mer frequency, TF over GST control)","1.24 fold enrichment (6-mer frequency, TF over GST control)"
CGGAAA,"1.89 fold enrichment (6-mer frequency, TF over GST control)","2.13 fold enrichment (6-mer frequency, TF over GST control)","1.88 fold enrichment (6-mer frequency, TF over GST control)","2.63 fold enrichment (6-mer frequency, TF over GST control)","1.87 fold enrichment (6-mer frequency, TF over GST control)","2.31 fold enrichment (6-mer frequency, TF over GST control)","1.89 fold enrichment (6-mer frequency, TF over GST control)","2.22 fold enrichment (6-mer frequency, TF over GST control)","2.28 fold enrichment (6-mer frequency, TF over GST control)"
